# According to PubChem BioAssay AID1159580 (chemical genetic matrix, 2015):
# The campaign covered roughly 5,500 compounds. About 2,000 (36%) were called active. Another 18% or so got no clear call; they are omitted. Some of the results follow. Values without a mark were called inactive. Rule as the data show it: active = normalized growth mostly below about 0.91 (no sharp cut-off); inconclusive = no clear call, values can overlap the other calls; inactive = mostly above about 0.92.
# Test: chemical genetic growth profiling, strain panel (AID 1159580);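 also: tested at 20 µM; growth read once vehicle control cultures reached saturation at 30 °C; 1 = growth at the plate median or of vehicle wells; lower values mean less growth of the strain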
# Conditions: S. cerevisiae deletion strains, growth OD
# [1] = locus YAR019C, strain CDC15, stronger effect = lower value
# [2] = locus YBL105C, strain PKC1, stronger effect = lower value
# [3] = locus YBR135W, strain CKS1, stronger effect = lower value
# [4] = locus YBR136W, strain MEC1, stronger effect = lower value
# [5] = locus YBR160W, strain CDC28, stronger effect = lower value
# [6] = locus YDL017W, strain CDC7, stronger effect = lower value
# [7] = locus YDL028C, strain MPS1, stronger effect = lower value
# [8] = locus YDL101C, strain DUN1, stronger effect = lower value
# [9] = locus YDL108W, strain KIN28, stronger effect = lower value
# [10] = locus YDL132W, strain cdc53, stronger effect = lower value
# [11] = locus YDL214C, strain PRR2, stronger effect = lower value
# [12] = locus YDR052C, strain DBF4, stronger effect = lower value
# [13] = locus YDR054C, strain cdc34, stronger effect = lower value
# [14] = locus YDR226W, strain ADK1, stronger effect = lower value
# [15] = locus YDR477W, strain SNF1, stronger effect = lower value
# [16] = locus YER123W, strain YCK3, stronger effect = lower value
# [17] = locus YER133W, strain GLC7, stronger effect = lower value
# [18] = locus YFL009W, strain cdc4, stronger effect = lower value
# [19] = locus YFL029C, strain CAK1, stronger effect = lower value
# [20] = locus YFR003C, strain YPI1, stronger effect = lower value
# [21] = locus YFR019W, strain FAB1, stronger effect = lower value
# [22] = locus YFR028C, strain CDC14, stronger effect = lower value
# [23] = locus YGR040W, strain KSS1, stronger effect = lower value
# [24] = locus YGR052W, strain FMP48, stronger effect = lower value
# [25] = locus YGR092W, strain DBF2, stronger effect = lower value
# [26] = locus YHR030C, strain SLT2, stronger effect = lower value
# [27] = locus YHR079C, strain IRE1, stronger effect = lower value
# [28] = locus YHR082C, strain KSP1, stronger effect = lower value
# [29] = locus YHR205W, strain SCH9, stronger effect = lower value
# [30] = locus YIL147C, strain SLN1, stronger effect = lower value
# [31] = locus YJL095W, strain BCK1, stronger effect = lower value
# [32] = locus YJL128C, strain PBS2, stronger effect = lower value
# [33] = locus YJL157C, strain FAR1, stronger effect = lower value
# [34] = locus YJR016C, strain ILV3, stronger effect = lower value
# [35] = locus YJR066W, strain TOR1 (second series), stronger effect = lower value
# [36] = locus YJR066W, strain TOR1, stronger effect = lower value
# [37] = locus YKL048C, strain ELM1, stronger effect = lower value
# [38] = locus YKL067W, strain YNK1, stronger effect = lower value
# [39] = locus YKL101W, strain HSL1, stronger effect = lower value
# [40] = locus YKL193C, strain SDS22, stronger effect = lower value
# [41] = locus YKL203C, strain TOR2, stronger effect = lower value
# [42] = locus YLR113W, strain HOG1, stronger effect = lower value
# [43] = locus YLR133W, strain CKI1, stronger effect = lower value
# [44] = locus YLR403W, strain SFP1, stronger effect = lower value
# [45] = locus YML070W, strain DAK1, stronger effect = lower value
# [46] = locus YMR001C, strain CDC5, stronger effect = lower value
# [47] = locus YMR205C, strain PFK2 (second series), stronger effect = lower value
# [48] = locus YMR277W, strain FCP1, stronger effect = lower value
# [49] = locus YNL006W, strain LST8, stronger effect = lower value
# [50] = locus YNL020C, strain ARK1, stronger effect = lower value
# [51] = locus YNL161W, strain CBK1, stronger effect = lower value
# [52] = locus YNL183C, strain NPR1, stronger effect = lower value
# [53] = locus YNL207W, strain RIO2, stronger effect = lower value
# [54] = locus YNL222W, strain SSU72, stronger effect = lower value
# [55] = locus YNL307C, strain MCK1 (second series), stronger effect = lower value
# [56] = locus YOL078W, strain AVO1, stronger effect = lower value
# [57] = locus YOL136C, strain PFK27, stronger effect = lower value
# [58] = locus YOR061W, strain CKA2, stronger effect = lower value
# [59] = locus YOR119C, strain RIO1, stronger effect = lower value
# [60] = locus YOR231W, strain MKK1, stronger effect = lower value
# [61] = locus YOR329C, strain SCD5, stronger effect = lower value
# [62] = locus YPL031C, strain PHO85, stronger effect = lower value
# [63] = locus YPL153C, strain RAD53, stronger effect = lower value
# [64] = locus YPL204W, strain HRR25, stronger effect = lower value
# [65] = locus YPL209C, strain IPL1, stronger effect = lower value
# [66] = locus YPL256C, strain CLN2, stronger effect = lower value
# [67] = locus YPR025C, strain CCL1, stronger effect = lower value
# [68] = locus YPR106W, strain ISR1, stronger effect = lower value
# [69] = locus YPR111W, strain DBF20, stronger effect = lower value
# [70] = strain NNK1, stronger effect = lower value
# [71] = strain TSCII, stronger effect = lower value
compound,measurement,setting,value
Fc1cccc(Cl)c1CSc1n[nH]c(-c2cc(C(F)(F)F)cc(C(F)(F)F)c2)n1,normalized growth,[1],0.973
same,normalized growth,[2],0.981
same,normalized growth,[3],0.981
same,normalized growth,[4],0.982
same,normalized growth,[5],0.977
same,normalized growth,[6],0.987
same,normalized growth,[7],0.961
same,normalized growth,[8],0.986
same,normalized growth,[9],0.97
same,normalized growth,[10],0.975
same,normalized growth,[11],0.916
same,normalized growth,[12],0.994
same,normalized growth,[13],0.973
same,normalized growth,[14],0.971
same,normalized growth,[15],0.891
same,normalized growth,[16],0.918
same,normalized growth,[17],0.939
same,normalized growth,[18],0.961
same,normalized growth,[19],0.973
same,normalized growth,[20],0.977
same,normalized growth,[21],0.913
same,normalized growth,[22],0.973
same,normalized growth,[23],0.898
same,normalized growth,[24],0.925
same,normalized growth,[25],0.914
same,normalized growth,[26],0.372 (active)
same,normalized growth,[27],0.836
same,normalized growth,[28],0.871
same,normalized growth,[29],0.821
same,normalized growth,[30],0.98
same,normalized growth,[31],0.79
same,normalized growth,[32],0.957
same,normalized growth,[33],0.926
same,normalized growth,[34],0.981
same,normalized growth,[35],0.918
same,normalized growth,[36],0.873
same,normalized growth,[37],0.974
same,normalized growth,[38],0.916
same,normalized growth,[39],0.889
same,normalized growth,[40],0.975
same,normalized growth,[41],1.01
same,normalized growth,[42],0.773 (active)
same,normalized growth,[43],0.902
same,normalized growth,[44],0.926
same,normalized growth,[45],0.907
same,normalized growth,[46],0.97
same,normalized growth,[47],0.937
same,normalized growth,[48],0.959
same,normalized growth,[49],0.983
same,normalized growth,[50],0.905
same,normalized growth,[51],0.976
same,normalized growth,[52],0.933
same,normalized growth,[53],0.978
same,normalized growth,[54],0.965
same,normalized growth,[55],0.744
same,normalized growth,[56],0.976
same,normalized growth,[57],0.878
same,normalized growth,[58],0.911
same,normalized growth,[59],0.943
same,normalized growth,[60],0.846
same,normalized growth,[61],0.983
same,normalized growth,[62],0.896
same,normalized growth,[63],0.894
same,normalized growth,[64],0.868
same,normalized growth,[65],0.979
same,normalized growth,[66],0.811 (active)
same,normalized growth,[67],0.981
same,normalized growth,[68],0.97
same,normalized growth,[69],0.945
same,normalized growth,[70],0.96
same,normalized growth,[71],0.972
CSc1n[nH]c(-c2cc(C(F)(F)F)cc(C(F)(F)F)c2)n1,normalized growth,[1],0.939
same,normalized growth,[2],0.952
same,normalized growth,[3],0.946
same,normalized growth,[4],0.948
same,normalized growth,[5],0.939
same,normalized growth,[6],0.955
same,normalized growth,[7],0.939
same,normalized growth,[8],0.973
same,normalized growth,[9],0.918
same,normalized growth,[10],0.955
same,normalized growth,[11],0.892
same,normalized growth,[12],0.977
same,normalized growth,[13],0.938
same,normalized growth,[14],0.942
same,normalized growth,[15],0.895
same,normalized growth,[16],0.892
same,normalized growth,[17],0.935
same,normalized growth,[18],0.92
same,normalized growth,[19],0.918
same,normalized growth,[20],0.953
same,normalized growth,[21],0.979
same,normalized growth,[22],0.936
same,normalized growth,[23],0.893
same,normalized growth,[24],0.92
same,normalized growth,[25],0.894
same,normalized growth,[26],0.671 (active)
same,normalized growth,[27],0.82
same,normalized growth,[28],0.914
same,normalized growth,[29],0.785
same,normalized growth,[30],0.941
same,normalized growth,[31],0.791
same,normalized growth,[32],0.859
same,normalized growth,[33],0.938
same,normalized growth,[34],0.947
same,normalized growth,[35],0.939
same,normalized growth,[36],0.859
same,normalized growth,[37],0.904
same,normalized growth,[38],0.887
same,normalized growth,[39],0.853
same,normalized growth,[40],0.939
same,normalized growth,[41],1
same,normalized growth,[42],0.615 (active)
same,normalized growth,[43],0.904
same,normalized growth,[44],0.927
same,normalized growth,[45],0.878
same,normalized growth,[46],0.937
same,normalized growth,[47],0.925
same,normalized growth,[48],0.921
same,normalized growth,[49],0.945
same,normalized growth,[50],0.897
same,normalized growth,[51],0.948
same,normalized growth,[52],0.868
same,normalized growth,[53],0.947
same,normalized growth,[54],0.927
same,normalized growth,[55],0.856
same,normalized growth,[56],0.953
same,normalized growth,[57],0.84
same,normalized growth,[58],0.937
same,normalized growth,[59],0.942
same,normalized growth,[60],0.776
same,normalized growth,[61],0.95
same,normalized growth,[62],0.885
same,normalized growth,[63],0.887
same,normalized growth,[64],0.864
same,normalized growth,[65],0.952
same,normalized growth,[66],0.709 (active)
same,normalized growth,[67],0.946
same,normalized growth,[68],0.929
same,normalized growth,[69],0.952
same,normalized growth,[70],0.917
same,normalized growth,[71],0.937
